Laboratory results: PubChem BioAssay (Tox21)
Records with an inconclusive call do not appear. Activity calls are given as the source filed them. Unless noted, the call rests on the fitted dose curve.

How the values were obtained:
[1] = Nuclear factor erythroid 2-related factor 2/antioxidant responsive element (Nrf2/ARE) small molecule agonists: qHTS cell viability counter screen in human keratinocytes (AID 1919968; active means well fitted curve in the direction sought with a large enough effect in the repeat runs; an effect the other way counts as inactive or inconclusive; further: nearly all actives have a fitted effect of over 55% in size; further: potency means the concentration at half of the fitted maximal effect)
Summary of the method: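 Cytotoxicity was multiplexed with the Nrf2/ARE luciferase assay in the same wells. Stably transfected HaCaT keratinocytes were treated with test compounds for 23 h at 37 C. Cell viability was then measured by CellTiter-Fluor fluorescence.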

[2] = Nuclear factor erythroid 2-related factor 2/antioxidant responsive element (Nrf2/ARE) small molecule agonists: luciferase reporter gene qHTS assay in human keratinocytes (AID 1919969); further: nearly all actives have a fitted effect of over 35% in size; further: potency means the concentration at half of the fitted maximal effect
[3] = target: Gonadotropin-releasing hormone receptor (Homo sapiens) (UniProt P30968); experiment: Human gonadotropin-releasing hormone receptor (GnRHR) small molecule agonists, calcium flux assay in GnRHR-HEK293 cells (AID 1920063); further: nearly all actives have a fitted effect of over 35% in size; further: potency means the concentration at half of the fitted maximal effect
Chain of Gonadotropin-releasing hormone receptor (Homo sapiens) (P30968 whole entry, looked up): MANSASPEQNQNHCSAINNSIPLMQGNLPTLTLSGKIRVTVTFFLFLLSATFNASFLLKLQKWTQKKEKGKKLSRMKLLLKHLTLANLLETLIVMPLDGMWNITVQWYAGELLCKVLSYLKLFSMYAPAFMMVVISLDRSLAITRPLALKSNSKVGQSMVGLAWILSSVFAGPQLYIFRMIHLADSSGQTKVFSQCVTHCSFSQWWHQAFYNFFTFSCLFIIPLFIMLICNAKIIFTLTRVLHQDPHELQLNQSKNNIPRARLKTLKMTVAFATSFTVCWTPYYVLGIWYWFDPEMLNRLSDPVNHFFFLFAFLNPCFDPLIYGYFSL
Summary of the method: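 Agonist activity was measured as intracellular calcium flux in HEK293 cells engineered to stably express human GnRHR. After dye loading for 1 hour at 37 C, compounds in DMSO were added and fluorescence was followed for 3 minutes.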

[4] = target: KiSS-1 receptor (Homo sapiens) (UniProt Q969F8); experiment: Human kisspeptin (KISS1R) small molecule agonists, calcium flux assay in KISS1R-HEK293 cells (AID 1920064; active means well fitted curve in the direction sought with a large enough effect in the repeat runs; an effect the other way counts as inactive or inconclusive)
Chain of KiSS-1 receptor (Homo sapiens) (Q969F8 whole entry, looked up): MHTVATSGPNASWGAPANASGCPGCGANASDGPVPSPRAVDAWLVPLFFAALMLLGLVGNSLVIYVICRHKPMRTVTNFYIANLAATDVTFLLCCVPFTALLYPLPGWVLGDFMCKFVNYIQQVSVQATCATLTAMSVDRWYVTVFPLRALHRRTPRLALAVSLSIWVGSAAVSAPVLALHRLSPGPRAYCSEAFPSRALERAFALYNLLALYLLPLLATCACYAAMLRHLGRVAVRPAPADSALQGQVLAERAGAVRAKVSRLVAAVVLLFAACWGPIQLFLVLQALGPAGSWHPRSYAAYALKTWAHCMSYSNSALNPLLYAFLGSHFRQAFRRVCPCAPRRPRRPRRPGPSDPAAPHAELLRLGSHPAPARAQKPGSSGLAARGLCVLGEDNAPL
Summary of the method: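 Agonist activity is monitored as intracellular calcium rise in engineered HEK293 cells carrying human KISS1R. Cells are dye-loaded for 1 h at 37 C before compound addition, and fluorescence is recorded for 3 min.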

[5] = G protein-coupled receptor (GPCR) small molecule agonists, calcium flux assay: HEK293 wild type cell line counter screen (AID 1920065)
Summary of the method: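 Seed cells, incubate 18 h (37 C, 5% CO2); add calcium dye, 1 h at 37 C; pin-transfer compounds, ATP control or DMSO; read fluorescence 480/540 nm each second for 3 min.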

[6] = p53 small molecule agonists, cell-based qHTS assay with human liver microsomes (AID 1963577);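 further: p53 response element beta-lactamase reporter cells with liver microsomes plus NADPH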
Summary of the method: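 16 h, 37 C exposure of p53RE-bla cells to compounds with human liver microsomes and NADPH (0.5 mg/mL final each); detection via LiveBLAzer mixture, 2 h dark at room temperature.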

[7] = p53 small molecule agonists, cell-based qHTS assay with rat liver microsomes (AID 1963578)
Summary of the method: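 With rat liver microsomes and NADPH present (0.5 mg/mL final each), p53RE-bla cells are treated with compound for 16 h at 37 C. LiveBLAzer detection mixture is then applied for 2 h at room temperature in the dark.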

[8] = p53 small molecule agonists, cell-based qHTS assay with human liver microsomes: qHTS cell viability counter screen (AID 1963579); further: nearly all actives have a fitted effect of over 45% in size
Summary of the method: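 In this multiplexed counter screen, the reporter plates were subsequently treated with CellTiter-Glo so that cell viability, reflected by luminescence, could be recorded for p53RE-bla cells dosed 16 h with compounds under microsomal activation (HLM and NADPH).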

[9] = p53 small molecule agonists, cell-based qHTS assay: qHTS cell viability counter screen (AID 1963581); further: nearly all actives have a fitted effect of over 45% in size; further: potency means the concentration at half of the fitted maximal effect
Summary of the method: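 Viability was counter-screened in parallel with the p53 agonist reporter by measuring intracellular ATP luminescence in the same HCT-116 p53RE-bla wells after 16 h compound treatment at 37 C.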

[10] = p53 small molecule agonists, cell-based qHTS assay (AID 1963582; active means well fitted activation curve with a large enough effect in the signal ratio in the repeat runs, not every such curve was filed as active; the % refers to the signal ratio)
Summary of the method: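 Cells carrying a p53-responsive bla reporter are treated with test compounds for 16 h at 37 C; beta-lactamase activity is then detected with LiveBLAzer B/G FRET substrate after 2 h at room temperature.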

[11] = target: 5-hydroxytryptamine receptor 2A (Homo sapiens) (UniProt P28223); experiment: 5-hydroxytryptamine receptor 2A (HTR2A) small molecule agonists, cell-based qHTS assay (AID 1963587); further: nearly all actives have a fitted effect of over 30% in size; further: potency means the concentration at half of the fitted maximal effect
Chain of 5-hydroxytryptamine receptor 2A (Homo sapiens) (P28223 whole entry, looked up): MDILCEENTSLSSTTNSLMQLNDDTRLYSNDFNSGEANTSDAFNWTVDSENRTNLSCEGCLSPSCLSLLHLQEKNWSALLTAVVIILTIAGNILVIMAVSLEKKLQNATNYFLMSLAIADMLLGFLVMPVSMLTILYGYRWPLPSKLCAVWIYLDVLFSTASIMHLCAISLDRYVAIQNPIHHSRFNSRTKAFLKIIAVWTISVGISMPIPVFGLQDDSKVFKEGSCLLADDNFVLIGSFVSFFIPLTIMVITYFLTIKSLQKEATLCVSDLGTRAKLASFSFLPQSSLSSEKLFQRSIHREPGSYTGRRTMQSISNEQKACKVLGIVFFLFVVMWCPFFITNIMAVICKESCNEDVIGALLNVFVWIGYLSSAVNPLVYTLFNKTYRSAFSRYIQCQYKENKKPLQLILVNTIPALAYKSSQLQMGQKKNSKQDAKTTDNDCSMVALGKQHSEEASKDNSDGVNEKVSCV
Summary of the method: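 CHO cells stably expressing human HTR2A, plated 18 h, loaded with calcium dye 1 h at 37 C. Agonist mode: compounds added and intracellular calcium fluorescence recorded kinetically for 2 min at 1 sec intervals.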

[12] = target: Muscarinic acetylcholine receptor M1 (Homo sapiens) (UniProt P11229); experiment: Cholinergic receptor muscarinic 1 (CHRM1) small molecule antagonists, cell-based qHTS assay (AID 1963588); further: nearly all actives have a fitted effect of over 40% in size; further: potency means the concentration at half of the fitted maximal effect
Chain of Muscarinic acetylcholine receptor M1 (Homo sapiens) (P11229 whole entry, looked up): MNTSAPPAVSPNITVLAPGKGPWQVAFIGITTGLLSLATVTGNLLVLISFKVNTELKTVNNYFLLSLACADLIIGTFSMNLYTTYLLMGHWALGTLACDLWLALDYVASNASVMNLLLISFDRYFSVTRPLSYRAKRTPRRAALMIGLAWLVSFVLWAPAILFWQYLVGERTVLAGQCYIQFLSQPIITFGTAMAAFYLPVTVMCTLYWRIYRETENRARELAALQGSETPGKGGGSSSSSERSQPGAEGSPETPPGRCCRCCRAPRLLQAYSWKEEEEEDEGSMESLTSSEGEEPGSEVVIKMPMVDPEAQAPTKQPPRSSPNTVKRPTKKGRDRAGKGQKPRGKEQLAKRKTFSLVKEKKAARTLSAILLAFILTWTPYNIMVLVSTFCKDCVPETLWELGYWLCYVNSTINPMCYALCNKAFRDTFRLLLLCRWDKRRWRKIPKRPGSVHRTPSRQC
Summary of the method: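 Compounds were tested at 15 concentrations in three independent runs. Dye-loaded CHRM1-CHO cells were exposed 5 min at room temperature before stimulation by acetylcholine added at 50nM. Intracellular calcium was read kinetically on FDSS for 3 min.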

[13] = target: Muscarinic acetylcholine receptor M1 (Homo sapiens) (UniProt P11229); experiment: Cholinergic receptor muscarinic 1 (CHRM1) small molecule agonists, cell-based qHTS assay (AID 1963589); further: nearly all actives have a fitted effect of over 35% in size; further: potency means the concentration at half of the fitted maximal effect
Summary of the method: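 Cells were plated and incubated 18 h at 37 C/5% CO2, loaded with calcium dye for 1 h at 37 C, then treated with compounds in DMSO. Fluorescence was recorded kinetically at 1 sec intervals.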

[14] = cAMP Responsive Elements (CRE) small molecule agonists, cell-based qHTS assay (AID 1963590)
Summary of the method: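 Cells carrying a CRE-driven beta-lactamase reporter (HEK 293T) are seeded, incubated overnight (18 h), and treated with test compounds for 3 h at 37 C; reporter activity is then detected with a FRET substrate after 2 h at room temperature.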

[15] = cAMP Responsive Elements (CRE) small molecule antagonists, cell-based qHTS assay (AID 1963591; active means well fitted inhibition curve with a large enough effect in the signal ratio in the repeat runs, not every such curve was filed as active; the % refers to the signal ratio)
Summary of the method: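 Cells (CRE-bla HEK 293T, DMEM with 10% dialyzed FBS and 25 mM HEPES) are seeded and incubated 18 h. Compounds are added with NKH477 agonist at 0.25 uM final for 3 h, then FRET substrate for 2 h.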

[16] = target: Beta-2 adrenergic receptor (Homo sapiens) (UniProt P07550); experiment: Adrenergic beta2 receptor (ADRB2) small molecule antagonists, cell-based qHTS assay (AID 1963592); further: nearly all actives have a fitted effect of over 50% in size; further: potency means the concentration at half of the fitted maximal effect
Chain of Beta-2 adrenergic receptor (Homo sapiens) (P07550 whole entry, looked up): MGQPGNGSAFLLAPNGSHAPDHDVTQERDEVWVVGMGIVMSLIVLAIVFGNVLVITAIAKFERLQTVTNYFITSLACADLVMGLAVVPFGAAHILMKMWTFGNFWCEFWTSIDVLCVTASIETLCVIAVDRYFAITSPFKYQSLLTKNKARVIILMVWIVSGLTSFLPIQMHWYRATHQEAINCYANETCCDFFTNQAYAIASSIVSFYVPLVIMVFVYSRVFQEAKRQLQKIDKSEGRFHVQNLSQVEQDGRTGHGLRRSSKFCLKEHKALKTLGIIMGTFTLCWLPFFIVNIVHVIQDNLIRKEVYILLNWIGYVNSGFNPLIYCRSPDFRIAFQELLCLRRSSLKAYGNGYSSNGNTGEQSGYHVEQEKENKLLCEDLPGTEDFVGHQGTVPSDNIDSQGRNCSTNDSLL
Summary of the method: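 Assay format: CHO-ADRB2 cells, 18-20hr seeding at 37C/5% CO2, then compound plus 1nM isoproterenol agonist mix for 0.5hr RT. Homogeneous time-resolved fluorescence cAMP detection after 1hr, expressed as 665/615 nm ratio.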

[17] = target: D(2) dopamine receptor (Homo sapiens) (UniProt P14416); experiment: Dopamine D2 receptor (DRD2) small molecule agonists, cell-based qHTS assay (AID 1963594); further: nearly all actives have a fitted effect of over 35% in size
Chain of D(2) dopamine receptor (Homo sapiens) (P14416 whole entry, looked up): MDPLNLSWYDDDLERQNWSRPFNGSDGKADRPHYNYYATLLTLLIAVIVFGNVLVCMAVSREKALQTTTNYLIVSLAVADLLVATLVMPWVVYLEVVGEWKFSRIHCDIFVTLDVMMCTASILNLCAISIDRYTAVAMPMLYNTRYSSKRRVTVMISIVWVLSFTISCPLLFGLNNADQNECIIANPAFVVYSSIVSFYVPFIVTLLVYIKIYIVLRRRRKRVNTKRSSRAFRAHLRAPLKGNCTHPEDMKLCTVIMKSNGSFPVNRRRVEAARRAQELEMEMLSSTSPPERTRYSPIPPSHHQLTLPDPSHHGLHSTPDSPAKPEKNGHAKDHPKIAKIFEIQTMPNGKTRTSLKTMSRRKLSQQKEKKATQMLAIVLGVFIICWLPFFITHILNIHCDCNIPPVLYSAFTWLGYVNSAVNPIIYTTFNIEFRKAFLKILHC
Summary of the method: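 HEK293 cells stably expressing human DRD2, pre-treated with PDE inhibitor Ro20-1724 (0.1 mM final) and compound 10 min at room temperature, then stimulated with NKH477 (200nM […]) for 30 min. cAMP read by HTRF (665/620 nm).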

[18] = target: D(2) dopamine receptor (Homo sapiens) (UniProt P14416); experiment: Dopamine D2 receptor (DRD2) small molecule antagonists, cell-based qHTS assay (AID 1963595; active means well fitted inhibition curve with a large enough effect in the signal ratio in the repeat runs, with a control signal flat; the % refers to the signal ratio; further: potency means the concentration at half of the fitted maximal effect)
Summary of the method: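 DRD2-HEK293; 0.1 mM Ro20-1724; cpd 10 min RT; NKH477 200 nM + quinpirole 12 nM, 30 min RT; HTRF cAMP (cAMP-d2/anti-cAMP cryptate), 665/620 nm ratio after 1 h.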

[19] = p53 small molecule agonists, cell-based qHTS assay with rat liver microsomes: qHTS cell viability counter screen (AID 1963580); further: nearly all actives have a fitted effect of over 45% in size; further: potency means the concentration at half of the fitted maximal effect
Summary of the method: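 After the beta-lactamase ratio was read, CellTiter-Glo was added to the same wells and luminescence measured at 30 min; cells had been treated 16 h at 37 C with compounds, rat liver microsomes and NADPH (0.5 mg/mL final each).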

[20] = target: 5-hydroxytryptamine receptor 2A (Homo sapiens) (UniProt P28223); experiment: 5-hydroxytryptamine receptor 2A (HTR2A) small molecule antagonists, cell-based qHTS assay (AID 1963586); further: nearly all actives have a fitted effect of over 45% in size; further: potency means the concentration at half of the fitted maximal effect
Summary of the method: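 CHO cells stably expressing human HTR2A were plated for 18 h at 37 C, then loaded with calcium dye for 1 h. Compounds were preincubated 5 min at room temperature before DOI (4 nM solution) was added. Kinetic fluorescence was read for 3 min.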

Measured: Potency

CON(C)C(=O)Nc1ccc(Br)cc1
not listed: [19] | [20]
inactive: all other assays above

Oc1cccc(Cl)c1Cl
not listed: [8] | [14] | [15]
inactive: all other assays above

CC[C@H](C)[C@H]1O[C@]2(C=C[C@@H]1C)C[C@@H]1C[C@@H](C/C=C(\C)[C@@H](O[C@H]3C[C@H](OC)[C@@H](O[C@H]4C[C@H](OC)[C@@H](NC)[C@H](C)O4)[C@H](C)O3)[C@@H](C)/C=C/C=C3\CO[C@@H]4[C@H](O)C(C)=C[C@@H](C(=O)O1)[C@]34O)O2
active: [1] 9.69 µM | [3] 11 µM | [19] 14.5 µM | [9] 10.2 µM | [11] 38.9 µM | [12] 23.7 µM | [13] 38.9 µM | [16] 43.3 µM | [18] 13.7 µM
inactive: [2] | [4] | [5] | [6] | [7] | [20] | [17]

CN1C(=O)CN=C(c2ccccc2)c2cc([N+](=O)[O-])ccc21
not listed: [10] | [11] | [12] | [13] | [19] | [20]
inactive: all other assays above

Nc1c(Cl)c(F)nc(OCC(=O)O)c1Cl
not listed: [8] | [14] | [16] | [18]
inactive: all other assays above

C=C(Cl)Cl
not listed: [11] | [12] | [13] | [19] | [20]
inactive: all other assays above

CCCC[N+]1(C)[C@@H]2CC(OC(=O)[C@H](CO)c3ccccc3)C[C@H]1[C@@H]1O[C@@H]12 (stereo partly drawn)
active: [12] 3.65 µM
not listed: [8] | [10] | [11]
inactive: all other assays above

O=C=Nc1ccc(Cl)cc1
active: [2] 68.6 µM
not listed: [8] | [9]
inactive: all other assays above

O=C1c2ccccc2C(=O)C1C(=O)C(c1ccccc1)c1ccc(Cl)cc1 (stereo not drawn)
active: [1] 15.4 µM | [3] 17.4 µM | [20] 4.21 µM
not listed: [8] | [9] | [11] | [12] | [14]
inactive: all other assays above

Nc1ccc(Cl)cc1C(=O)c1ccccc1F
not listed: [8] | [9] | [10] | [15] | [20]
inactive: all other assays above

COC1=CC(=O)O[C@@H](CCc2ccccc2)C1
not listed: [8] | [10] | [11] | [13] | [14]
inactive: all other assays above

O=[Se]=O
not listed: [8] | [10] | [14]
inactive: all other assays above

CCOC(=O)C1(c2ccccc2)CCN(CCc2ccc(N)cc2)CC1
not listed: [12] | [17] | [19] | [20]
inactive: all other assays above

N[C@@H](Cc1ccc(Oc2cc(I)c(O)c(I)c2)c(I)c1)C(=O)O
not listed: [11] | [14] | [19] | [20]
inactive: all other assays above

CNC(C)Cc1ccccc1OC (stereo not drawn)
active: [11] 0.848 µM
not listed: [8] | [20]
inactive: all other assays above

CSC1=N[C@@](C)(c2ccccc2)C(=O)N1Nc1ccccc1
not listed: [8] | [10] | [12]
inactive: all other assays above

CCN(CC)c1c([N+](=O)[O-])cc(C(F)(F)F)c(N)c1[N+](=O)[O-]
not listed: [8] | [9] | [12] | [14] | [15] | [16] | [20]
inactive: all other assays above
